In PubChem BioAssay (Tox21):
Inconclusive results are not listed. Calls of active or inactive are those of the source. The call rests on the fitted dose curve; in most records, active means well fitted curve in the direction sought with a large enough effect in the repeat runs; inconclusive means weak or mixed curves; inactive means no such curve, though single readings can be large; an effect the other way counts as inactive or inconclusive.

Legend:
[1] = qHTS assay to identify small molecule agonists of the RXR signaling pathway - cell viability counter screen (AID 1159529);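 further: HEK 293T cells carrying an RXR-alpha UAS beta-lactamase reporter; series mostly up to about 77 µM; nearly all actives have a fitted effect of over 50% in size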
Summary of the method: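 Counter screen: CellTiter-Glo luminescence. Cells: RXR-alpha-UAS-bla HEK 293T. Medium: 2% charcoal-stripped FBS. Treatment: 16 h, 37 C. Reagent incubation: 30 min, RT.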

[2] = qHTS assay to identify small molecule antagonists of the retinoid acid receptor (RAR) signaling pathway - cell viability counter screen (AID 1159551); further: nearly all actives have a fitted effect of over 35% in size
Summary of the method: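 Viability of C3RL4 cells is quantified from ATP by luminescence after 6 h treatment at 37 C with compounds and 1 uM retinol.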

[3] = qHTS assay to identify small molecule antagonists of the retinoic acid receptor (RAR) signaling pathway (AID 1159552; further: nearly all actives have a fitted effect of over 50% in size)
Summary of the method: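 Antagonism of retinol-induced RARE reporter activity was measured in C3RL4 cells. Exposure to compounds and 1 uM final retinol lasted 6 hr at 37 C, with luminescence as endpoint.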

[4] = qHTS assay to identify small molecule agonists of the retinoic acid receptor (RAR) signaling pathway (AID 1159553)
Summary of the method: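 Compounds dissolved in DMSO were pinned onto C3RL4 cells seeded the previous day, and plates were held 6 hr at 37 C. RARE-driven luciferase output was then read by luminescence.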

[5] = qHTS assay to identify small molecule antagonists of the estrogen related receptor (ERR) signaling pathway - cell viability counter screen (AID 1224818);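 further: series mostly up to about 46 µM; viability measured after 17.5 h of compound exposure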
Summary of the method: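 Cytotoxicity check run alongside the ERR antagonist screen: cells exposed to test compounds 17.5 h at 37 C, viability taken as CellTiter-Fluor fluorescence intensity.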

[6] = qHTS assay to identify small molecule antagonists of the estrogen related receptor signaling pathway with the pleiotropic PPARgamma coactivator (PGC) cell viability counter screen (AID 1224822;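 further: series mostly up to about 46 µM; viability read after 17.5 h compound exposure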)
Summary of the method: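 Viable cell signal (CellTiter-Fluor, 30 min, 37 C/5% CO2) was measured in PGC/ERR cells after a 17.5 h compound incubation.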

Measured: Potency

Cc1ccc(C)c(O)c1C
inactive: [1] | [2] | [3] | [4]

CC(C)OC(=O)C(C)(C)Oc1ccc(C(=O)c2ccc(Cl)cc2)cc1
not listed: [1]
inactive: all other assays above

Cc1ccc(C(=O)c2cc(O)c(O)c([N+](=O)[O-])c2)cc1
inactive: [1] | [2]
